# PubChem BioAssay (Tox21)
# Several values for one entry are separate records, joined by “and”; a condition that tells them apart may be missing. Equal values may be shown once. Activity calls are given as the source filed them. Entries that show only a call come without a potency. Unless noted, the call rests on the fitted dose curve; in most records, active means well fitted curve in the direction sought with a large enough effect in the repeat runs; inconclusive means weak or mixed curves; inactive means no such curve, though single readings can be large; an effect the other way counts as inactive or inconclusive.
# What was measured:
# [1] = qHTS assay to identify small molecule antagonists of the glucocorticoid receptor (GR) signaling pathway - cell viability counter screen (AID 720693); further: nearly all actives have a fitted effect of over 55% in size
# [2] = qHTS assay for identifying genotoxic compounds that show differential cytotoxicity against isogenic chicken DT40 cell lines with known DNA damage response pathways - wild type cell line (AID 743012); further: nearly all actives have a fitted effect of over 60% in size; further: potency means the concentration at half of the fitted maximal effect
# Method in brief: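 Cytotoxicity in repair-proficient parental chicken DT40 cells serves as the comparator for Rad54/Ku70- and Rev3-deficient lines. Cells were exposed to compounds for 40 h at 37 C/5% CO2, and ATP-based luminescence (CellTiter-Glo) measured viability.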
# [3] = qHTS assay for identifying genotoxic compounds that show differential cytotoxicity against isogenic chicken DT40 cell lines with known DNA damage response pathways - Rev3 mutant cell line (AID 743014); further: nearly all actives have a fitted effect of over 55% in size; further: potency means the concentration at half of the fitted maximal effect
# [4] = qHTS assay for identifying genotoxic compounds that show differential cytotoxicity against isogenic chicken DT40 cell lines with known DNA damage response pathways - Rad54/Ku70 mutant cell line (AID 743015); further: nearly all actives have a fitted effect of over 60% in size; further: potency means the concentration at half of the fitted maximal effect
# [5] = qHTS assay to identify small molecule antagonists of the androgen receptor (AR) signaling pathway - cell viability counter screen (AID 743033; further: nearly all actives have a fitted effect of over 45% in size)
# [6] = qHTS assay to identify small molecule antagonists of the androgen receptor (AR) signaling pathway using the MDA cell line - cell viability counter screen (AID 743041; further: nearly all actives have a fitted effect of over 45% in size)
# Method in brief: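 qHTS viability read-out; MDA-kb2 AR-luc; R1881-stimulated; 16 h exposure at 37C, 0% CO2; CellTiter-Fluor, 30 min; fluorescence intensity.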
# [7] = qHTS assay to identify small molecule antagonists of the thyroid receptor (TR) signaling pathway - cell viability counter screen (AID 743064); further: nearly all actives have a fitted effect of over 50% in size; further: potency means the concentration at half of the fitted maximal effect
# Method in brief: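 Compounds were tested on GH3.TRE-Luc cells in the presence of T3 at 1 nM final. Following 23.5 h at 37 °C, cell viability was quantified by CellTiter-Fluor.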
# [8] = qHTS assay to identify small molecule antagonists of the thyroid receptor (TR) signaling pathway (AID 743065); further: nearly all actives have a fitted effect of over 55% in size; further: potency means the concentration at half of the fitted maximal effect
# Method in brief: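 GH3.TRE-Luc rat pituitary cells carrying two TR response elements driving luciferase were plated for 4 h, given compound plus 1 nM T3 (final), and incubated 23.5 h at 37 C. ONE-Glo luminescence measured reporter inhibition; CellTiter-Fluor fluorescence tracked cytotoxicity.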
# [9] = test system: thyroid hormone receptor (rat, GH3 cells); assay: qHTS assay to identify small molecule agonists of the thyroid receptor (TR) signaling pathway (AID 743066; calls by dose curve)
# [10] = target: Estrogen receptor (Homo sapiens) (UniProt P03372); assay: qHTS assay to identify small molecule antagonists of the estrogen receptor alpha (ER-alpha) signaling pathway (AID 743069; active means well fitted curve in the direction sought with a large enough effect in the signal ratio in the repeat runs, not every such curve was filed as active; inconclusive means weak or mixed curves, or effect the other way; inactive means no such curve, though single readings can be large or run the other way; the % refers to the signal ratio)
# Method in brief: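 Screening used a UAS-driven beta-lactamase reporter integrated into HEK293 cells expressing ER-alpha, stimulated with 17beta-estradiol alongside test compounds over 18 hr at 37C; signal came from LiveBLAzer B/G FRET fluorescence.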
# [11] = qHTS assay to identify small molecule antagonists of the estrogen receptor alpha (ER-alpha) signaling pathway - cell viability counter screen (AID 743074; calls by dose curve; further: nearly all actives have a fitted effect of over 45% in size)
# [12] = target: Estrogen receptor (Homo sapiens) (UniProt P03372); assay: qHTS assay to identify small molecule agonists of the estrogen receptor alpha (ER-alpha) signaling pathway (AID 743075; calls by dose curve; further: potency means the concentration at half of the fitted maximal effect)
# [13] = target: Estrogen receptor (Homo sapiens) (UniProt P03372); assay: qHTS assay to identify small molecule agonists of the estrogen receptor alpha (ER-alpha) signaling pathway using the BG1 cell line (AID 743079); further: nearly all actives have a fitted effect of over 20% in size; further: potency means the concentration at half of the fitted maximal effect
# [14] = qHTS assay to identify small molecule antagonists of the estrogen receptor alpha (ER-alpha) signaling pathway using the BG1 cell line - cell viability counter screen (AID 743081);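 further: compound given together with 17beta-estradiol as the ER stimulus; series mostly up to about 70 µM; nearly all actives have a fitted effect of over 45% in size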
# Aromatase (Homo sapiens) = Aromatase (Homo sapiens) (UniProt P11511); assay: qHTS assay to identify aromatase inhibitors (AID 743083); further: nearly all actives have a fitted effect of over 55% in size; further: potency means the concentration at half of the fitted maximal effect
# [15] = qHTS assay to identify small molecule antagonists of the estrogen receptor alpha (ER-alpha) signaling pathway using the BG1 cell line (AID 743080; calls by dose curve;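 further: BG1 cells stimulated with 17beta-estradiol alongside compound; series mostly up to about 70 µM; nearly all actives have a fitted effect of over 25% in size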)
# Method in brief: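 Luminescence from a 4×ERE-luciferase reporter in BG1-Luc-4E2 cells served as read-out. Cells, pre-cultured 5 days in stripped-serum phenol-red-free medium, were exposed to compound with 17beta-estradiol co-stimulation for 21.5 h at 37 C.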
# Estrogen receptor (Homo sapiens), sequence (P03372 whole entry, looked up): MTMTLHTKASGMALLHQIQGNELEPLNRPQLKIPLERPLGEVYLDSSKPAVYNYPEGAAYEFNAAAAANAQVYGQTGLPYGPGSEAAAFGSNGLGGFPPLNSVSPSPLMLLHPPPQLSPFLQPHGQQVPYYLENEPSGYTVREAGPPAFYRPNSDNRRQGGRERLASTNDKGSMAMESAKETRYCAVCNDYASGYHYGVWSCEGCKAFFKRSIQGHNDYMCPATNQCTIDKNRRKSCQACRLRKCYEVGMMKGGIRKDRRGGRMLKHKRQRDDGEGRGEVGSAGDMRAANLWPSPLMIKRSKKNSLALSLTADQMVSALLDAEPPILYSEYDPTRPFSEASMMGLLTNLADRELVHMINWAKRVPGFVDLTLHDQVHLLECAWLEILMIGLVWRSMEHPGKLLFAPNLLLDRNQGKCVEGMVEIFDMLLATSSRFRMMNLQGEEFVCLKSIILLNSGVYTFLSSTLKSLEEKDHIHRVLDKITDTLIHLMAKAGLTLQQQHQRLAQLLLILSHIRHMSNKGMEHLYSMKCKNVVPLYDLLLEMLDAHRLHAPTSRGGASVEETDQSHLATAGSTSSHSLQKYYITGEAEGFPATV
# Aromatase (Homo sapiens), sequence (P11511 whole entry, looked up): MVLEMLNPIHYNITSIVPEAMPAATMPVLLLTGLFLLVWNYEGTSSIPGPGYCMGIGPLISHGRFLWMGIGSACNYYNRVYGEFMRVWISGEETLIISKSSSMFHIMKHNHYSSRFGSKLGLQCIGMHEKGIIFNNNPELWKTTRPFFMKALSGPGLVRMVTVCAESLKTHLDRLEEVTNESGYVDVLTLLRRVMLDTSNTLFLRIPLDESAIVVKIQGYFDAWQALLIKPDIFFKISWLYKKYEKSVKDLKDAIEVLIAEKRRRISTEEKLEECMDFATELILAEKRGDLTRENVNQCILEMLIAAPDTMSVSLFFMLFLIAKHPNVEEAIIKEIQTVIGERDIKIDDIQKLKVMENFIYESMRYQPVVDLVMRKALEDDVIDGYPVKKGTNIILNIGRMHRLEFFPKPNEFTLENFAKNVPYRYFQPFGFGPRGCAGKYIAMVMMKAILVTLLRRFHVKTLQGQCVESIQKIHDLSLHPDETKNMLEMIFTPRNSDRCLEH
Compound,Potency [1],Potency [2],Potency [3],Potency [4],Potency [5],Potency [6],Potency [7],Potency [8],outcome [9],Potency [10],outcome [11],Potency [12],Potency [13],Potency [14],Potency (Aromatase (Homo sapiens)),Potency [15]
CC(CCl)OC(C)CCl (stereo not given),inactive,inactive,inactive,inactive,inactive,inactive,inactive,inactive,inactive,inactive,inactive,inactive,inactive,inactive,,
CCCCCCCCCCCCN1CCOCC1,inactive,27.3 µM (active),8.63 µM (active),19.3 µM (active),inactive,inactive,inactive,inactive,inactive,inactive,inactive,inactive,inactive,inactive,inactive,
CCOC(OCC)OCC,inactive,inactive,inactive,inactive,inactive,inactive,inactive,inactive,inactive,inactive,inactive,inactive,inactive,inactive,inactive,inactive
CC(C)(O)C(=O)O,inactive,inactive,inactive,inactive,inactive,inactive,inactive,inactive,inactive,,inactive,,,inactive,,
Cc1cc(C)c(C)c(O)c1,inactive,inactive,inactive,inactive,inactive,inactive,inactive,inactive,inactive,,inactive,inactive,inactive,inactive,inactive,
C=CC(C)CCC=C(C)C (stereo not given),inactive,inactive,inactive,inactive,inactive,inactive,inactive,inactive,inactive,,inactive,,,inactive,inactive,
O=C(O)c1ccc2cc(O)ccc2c1,inactive,inactive,inactive,inactive,inactive,inactive,inactive,inactive,inactive,inactive,inactive,inactive,,inactive,inactive,inactive
Nc1ccc(C(=O)Oc2ccccc2)c(O)c1,inactive,29.8 µM (active),inactive,29.8 µM (active),inactive,inactive,inactive,,inactive,inactive,inactive,13.4 µM [inconclusive] (active),6.68 µM (active),inactive,inactive,
Clc1cc(Cl)c2c(c1)N=C1CCCCCN1C2,inactive,13.3 µM (active),8.41 µM (active),13.3 µM (active),inactive,inactive,inactive,,inactive,,inactive,inactive,23.7 µM (active),inactive,inactive,
COc1cc(CNC(=O)CCCC/C=C/C(C)C)ccc1O,inactive,inactive,inactive,inactive,inactive,inactive,inactive,,inactive,inactive,inactive,inactive,inactive,inactive,,inactive
C=Cc1ccc(C=C)cc1,inactive,inactive,inactive,inactive,inactive,inactive,inactive,inactive,inactive,inactive,,inactive,inactive,inactive,inactive,inactive
Cc1c(-c2cccnc2)c2ccccc2n1CCCCC(=O)O,inactive,inactive,30.6 µM (active),inactive,inactive,inactive,inactive,inactive,inactive,,inactive,,,inactive,43.3 µM (active),
CCCCOc1ccc(N)cc1,inactive,inactive,inactive,inactive,inactive,inactive,inactive,inactive,inactive,inactive,inactive,inactive,,inactive,inactive,
O=C(Cl)c1cc(Cl)cc(Cl)c1,inactive,inactive,inactive,inactive,inactive,inactive,inactive,,inactive,inactive,inactive,inactive,inactive,inactive,inactive,inactive
C=CCCC,inactive,inactive,inactive,inactive,inactive,inactive,inactive,inactive,inactive,inactive,inactive,inactive,inactive,inactive,inactive,
Nc1nc(Cl)nc2c1ncn2[C@H]1C[C@H](O)[C@@H](CO)O1,inactive,13.3 nM (active) and 1.9 nM (active),16.8 nM (active) and 1.7 nM (active),21.1 nM (active) and 2.7 nM (active),inactive,inactive,422 nM (active) and 136 nM (active),,inactive,,inactive,,,inactive,inactive,
CC1(C)CC(=O)CC(C)(C)N1,inactive,inactive,inactive,inactive,inactive,inactive,inactive,inactive,inactive,,inactive,inactive,inactive,inactive,inactive,inactive
O=C(O)c1cccnc1Nc1cccc(C(F)(F)F)c1,inactive,inactive,inactive,inactive,inactive,inactive,inactive,,inactive,,inactive,inactive,inactive,inactive,inactive,inactive
COc1ccc(CN(CCN(C)C)c2ncccn2)cc1,inactive,inactive,inactive,inactive,inactive,inactive,inactive,inactive,inactive,,inactive,,,inactive,inactive,
C=CC(=O)OCCCCCCCCCC,inactive,inactive,inactive,inactive,inactive,inactive,inactive,,inactive,inactive,inactive,inactive,inactive,inactive,inactive,

Compound,Potency [1],Potency [2],Potency [3],Potency [4],Potency [5],Potency [6],Potency [7],Potency [8],outcome [9],Potency [10],outcome [11],Potency [12],Potency [13],Potency [14],Potency (Aromatase (Homo sapiens)),Potency [15]
O=C(NC1CCN(CCc2c[nH]c3ccccc23)CC1)c1ccccc1,inactive,23.7 µM (active),33.5 µM (active),29.8 µM (active),inactive,inactive,26.6 µM (active),26.6 µM (active),inactive,,inactive,,,,inactive,
CC1(C)C(=O)NC(=O)N1CO,inactive,inactive,inactive,inactive,inactive,inactive,inactive,,inactive,inactive,inactive,inactive,,inactive,inactive,inactive
CC(C)(C)N,inactive,inactive,inactive,inactive,inactive,inactive,inactive,,inactive,inactive,inactive,inactive,inactive,inactive,inactive,inactive
C/C=C1\[C@H]2C=C(C)C[C@]1(N)c1ccc(=O)[nH]c1C2,inactive,inactive,inactive,inactive,inactive,inactive,inactive,inactive,,,inactive,,,inactive,inactive,
Cc1c(Cl)cccc1[N+](=O)[O-],inactive,inactive,inactive,inactive,inactive,inactive,inactive,inactive,inactive,,inactive,,,inactive,inactive,
O=[N+]([O-])c1ccc(Cl)cc1Cl,inactive,inactive,inactive,inactive,inactive,inactive,inactive,inactive,inactive,,,,,inactive,inactive,
CC(=O)S[C@H](C(=O)N[C@H]1Cc2ccccc2[C@H]2CCC[C@@H](C(=O)O)N2C1=O)C(C)C,inactive,inactive,inactive,inactive,inactive,inactive,inactive,inactive,inactive,,inactive,,,inactive,inactive,
O=[N+]([O-])c1ccccc1CCO,inactive,inactive,inactive,inactive,inactive,inactive,inactive,inactive,inactive,,inactive,,,inactive,inactive,
C=C[Si](OCC)(OCC)OCC,inactive,inactive,inactive,inactive,inactive,inactive,inactive,inactive,inactive,,inactive,,,inactive,inactive,
CCCCCCCCCCCCSC#N,inactive,inactive,inactive,inactive,inactive,inactive,inactive,,inactive,inactive,inactive,inactive,inactive,inactive,inactive,inactive
CC(=O)Nc1ccn(C2COC(COC(=O)c3ccccc3)O2)c(=O)n1 (stereo not given),inactive,9.44 µM (active),13.3 µM (active),11.9 µM (active),inactive,inactive,inactive,16.8 µM (active),inactive,,,,,inactive,,
N#CCCCC(C#N)CCC#N (stereo not given),inactive,inactive,inactive,inactive,inactive,inactive,inactive,,inactive,inactive,inactive,inactive,,inactive,inactive,
Nc1ccc(-c2ccc(F)cc2)cc1,inactive,68.6 µM (active),48.6 µM (active),68.6 µM (active),inactive,inactive,inactive,inactive,inactive,,inactive,inactive,54.5 µM (active),inactive,inactive,
CCC(=O)O[C@@H]1C[C@H]2CC[C@]1(C)C2(C)C,inactive,inactive,inactive,inactive,inactive,inactive,inactive,inactive,inactive,,inactive,,,inactive,inactive,
FC1(F)C(F)(F)C(F)(F)C2(F)C(F)(C1(F)F)C(F)(F)C(F)(F)C1(F)C(F)(F)C(F)(F)C(F)(F)C(F)(F)C12F (stereo not given),inactive,inactive,inactive,inactive,inactive,inactive,inactive,inactive,inactive,,inactive,,,inactive,inactive,
Oc1ccc(CCNCCCCCCNCCc2ccccc2)cc1O,inactive,13.3 µM (active),29.8 µM (active),26.6 µM (active),inactive,inactive,29.8 µM (active),26.6 µM (active),,inactive,,inactive,inactive,,inactive,inactive
CC(C)CCCCCOC(=O)CS,inactive,61.1 µM (active),54.5 µM (active),54.5 µM (active),inactive,inactive,inactive,,inactive,inactive,inactive,inactive,inactive,inactive,,
CCn1nc(Cc2ccccc2)cc1C1CCN(C[C@H]2C[C@H](N(C)[C@@H](C(=O)O)C(C)C)C[C@@H]2c2cccc(F)c2)CC1,inactive,61.1 µM (active),61.1 µM (active),24.3 µM (active),inactive,inactive,27.3 µM (active),61.1 µM (active),inactive,,inactive,inactive,inactive,,inactive,
C/C(=C\C(C)CC(C)CC(C)C)C1CC(=O)OC1=O (stereo not given),inactive,inactive,inactive,inactive,inactive,inactive,inactive,,inactive,,inactive,inactive,inactive,inactive,inactive,
COC(=O)C(C)(C)C,inactive,inactive,inactive,inactive,inactive,inactive,inactive,inactive,inactive,,inactive,,,inactive,inactive,
